In PubChem BioAssay (NCATS):
“And” between values parts separate entries of the source, which are not always exact repeats. Equal entries are not always repeated. Results filed as inconclusive are left out. The source made the active and inactive calls. Unless noted, calls follow the shape of the dose curve; as a rule, active = well fitted curve in either direction with a large enough effect (not every such curve was filed as active); inconclusive = small, poorly fitted or top-dose-only effect, or another doubt; inactive = flat fitted curve, though single readings scatter.

Assays:
[1] = molecular target: Lysosomal acid glucosylceramidase (Homo sapiens) (UniProt P04062); experiment: Glucocerebrosidase-p2 (AID 348; in the data active = potency below about 10 µM; also: potency is read from the fitted curve at half-maximal effect); conditions: purified GBA, blue fluorogenic substrate, 40 min
How it was run: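 Compounds titrated from 0.6 nM upwards against 0.2 nM enzyme in pH 5.9 citric acid/KH2PO4, taurocholate, tween-20; blue fluorogenic substrate 80 uM, 40 min room temperature, stopped and read Ex 365/Em 440 for AC50.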

[2] = AP1 Signaling Pathway (AID 357); conditions: ME-180 AP-1-bla reporter, EGF-induced, beta-lactamase ratio, 5 h; at 7.69 µM (top of the series) unless noted; also: % is scaled to controls: 0 for no effect and ±100 for the full control effect
How it was run: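 Titration-series screen for positive or negative modulators of EC50 EGF-induced signaling in ME-180 cells carrying an AP-1-driven beta-lactamase reporter. After 5 hours at 37 degrees Celsius, CCF4 460nm/530nm emission ratio gave %Activity; AC50 values derived.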

[3] = molecular target: Cytochrome P450 1A2 (Homo sapiens) (UniProt P05177); experiment: p450-cyp1a2 (AID 410; calls by dose curve; also: potency is read from the fitted curve at half-maximal effect;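 as to activity change, negative = inhibition: -100% = full effect of reference inhibitor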); conditions: recombinant CYP1A2, luciferin-ME demethylation, luminescence; series mostly up to 57 µM
How it was run: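 Luminescent readout of luciferin formed from Luciferin-ME by human CYP1A2; data normalized against complete inhibition by 57 uM furafylline. Enzyme 20nM, substrate 100uM at Km, 100mM KPO4 buffer, 60 min reaction at room temperature.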

[4] = NFAT Signaling Pathway (AID 444); conditions: Jurkat NFAT-bla M1, carbachol, beta-lactamase ratio, 5 h; at 7.69 µM (top of the series) unless noted;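 also: carbachol stimulus at about its EC50 of 1 µM final; % is scaled to controls: 0 for no effect and ±100 for the full control effect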
How it was run: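 Jurkat cells carrying an NFAT-driven β-lactamase reporter and co-transfected muscarinic M1 receptor were treated with compound plus carbachol (1 uM final, an EC50 level) for 5 h at 37 °C. CCF4 loading followed for 1 h at RT; 460/530 nm ratio gave %activity.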

[5] = Stat Signaling Pathway (AID 446); conditions: ME-180 SIE beta-lactamase reporter, IL-6 stimulated, 5 h; at 7.69 µM (top of the series) unless noted;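 also: ME-180 cervical cancer cells given 40 pM IL-6 alongside compound; SIE-controlled beta-lactamase reporter measured as 460/530 nm FRET emission ratio; % is scaled to controls: 0 for no effect and ±100 for the full control effect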
How it was run: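 Screening format detects activators and inhibitors alike: ME-180 SIE-bla cells stimulated at 40 pM IL-6 for 5 hrs with compound, then dual-emission beta-lactamase read at 405 nm excitation.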

[6] = molecular target: Glucocorticoid receptor (Homo sapiens) (UniProt P04150); experiment: GR-GFP Redistribution (AID 450;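 active = compounds whose dose series gives a full or clear partial fitted curve of increased nuclear translocation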; also: potency is read from the fitted curve at half-maximal effect); conditions: U2OS GR-GFP nuclear translocation, laser cytometry, 2 h
[7] = molecular target: Glucocorticoid receptor (Homo sapiens) (UniProt P04150); experiment: GR-EFC Redistribution (AID 451; calls by dose curve; also: potency is read from the fitted curve at half-maximal effect); conditions: CHO-K1 GR-EFC translocation, beta-gal luminescence, 2 h
How it was run: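 CHO-K1 cells stably expressing nuclear-localized β-gal enzyme acceptor and GR fused C-terminally to the enzyme donor fragment; ligand-driven nuclear translocation restores β-gal by complementation. Compounds titrated up to 46 uM final, 2 h at 37 °C; luminescence read.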

[8] = molecular target: Mitogen-activated protein kinase 10 (Mus musculus) (UniProt Q61831); experiment: JNK3 AlphaScreen Assay (AID 530); conditions: JNK3 lysate, c-Jun phosphorylation; series mostly up to 57.1 µM;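 also: kinase came from lysate of stimulated human HepG2 cells; signal reports phosphorylation of biotinylated GST-cJun 1-79 at Ser73 with 10 µM ATP; % is scaled to controls: 0 for no effect and ±100 for the full control effect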
How it was run: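 Inhibitors reduce antibody binding to phosphorylated biotin-cJun, lowering AlphaScreen luminescence. Lysates from HepG2 cells pre-activated by IL-1beta plus TNF-alpha supplied JNK3; compounds were titrated.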

[9] = molecular target: 3',5'-cyclic-AMP phosphodiesterase 4B (Homo sapiens) (UniProt Q07343); experiment: qHTS Assay for Inhibitors of PDE-IV (AID 607; active = well fitted activation curve with a large enough effect in the main read-out, with a control signal flat, not every such curve was filed as active; also: % of control where 0% means no effect); conditions: HEK293 ACTOne CNG channel cells, membrane potential fluorescence; series mostly up to 22.9 µM
How it was run: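 The readout is membrane depolarisation from a cAMP-sensing CNG channel, detected with a potential dye at ex 535/em 590. Cells were HEK293-derived (endogenous PDE-IV) at 1000 cells/well, titrated up to 22.9 uM final.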

[10] = molecular target: Cytochrome P450 3A4 (Homo sapiens) (UniProt P08684); experiment: qHTS Assay for Activators of Cytochrome P450 3A4 (AID 885; active = well fitted curve in the direction sought with a large enough effect; an effect the other way counts as inactive or inconclusive; also: nearly all actives have a fitted effect of over 65% in size); conditions: recombinant CYP3A4, Luciferin-PPXE luminescence, 60 min; series mostly up to 57.1 µM
How it was run: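 Steps: enzyme/substrate mix dispensed; compound added, 10 min RT; NADPH regeneration solution added, 60 min RT; luciferin detection buffer stops reaction; 20 min later luminescence measured.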

[11] = Confirmation and Secondary Assay for Modulators of Hemoglobin Beta Chain Splicing at IVS2 654 locus (AID 910; active = well fitted curve in the direction sought with a large enough effect; an effect the other way counts as inactive or inconclusive;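 also: per-well total GFP intensity by laser scanning cytometry after 2-day treatment; % of control where 0% means no effect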); conditions: HeLa EGFP-654 splicing reporter, GFP fluorescence, 48 h; series mostly up to 38.3 µM
How it was run: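 HeLa cells stably carrying EGFP interrupted by mutant beta-globin IVS2-654 intron (CMV-driven) were treated with compound for 2 days at 37C; corrected splicing was scored as total peak GFP intensity per well (488 nm excitation, 500-520 nm emission).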

[12] = qHTS Assay for Identification of Small Molecule Agonists for Hypoxia Response Element Signaling Pathway (AID 914; active = well fitted activation curve with a large enough effect in the signal ratio, with a control signal flat, not every such curve was filed as active; the % refers to the signal ratio; also: % of control where 0% means no effect); conditions: ME-180 (cervical carcinoma) HRE-bla reporter, beta-lactamase ratio, CoCl2, 17 h; activation: stronger effect = higher value
How it was run: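 Cells were plated overnight, pin-dosed with compound in a titration series, co-stimulated with EC50 CoCl2 and incubated 17 hours at 37 degrees Celsius. CCF4 substrate was then loaded, and AC50 values came from the 460nm/530nm ratio.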

[13] = Confirmation and Secondary Assay for Modulators of Hemoglobin Beta Chain Splicing at IVS2 705 locus (AID 930; active = well fitted curve in the direction sought with a large enough effect; an effect the other way counts as inactive or inconclusive;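 also: HeLa cells stably expressing the EGFP-705 splicing reporter; GFP fluorescence per well restored by corrected splicing of the IVS2-705 intron in EGFP; % of control where 0% means no effect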); conditions: HeLa EGFP-705 splicing reporter, GFP fluorescence, 48 h; series mostly up to 38.3 µM
How it was run: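 Splice-correction reporter: EGFP cDNA split by beta-globin intron 2 bearing the 705 mutation, stably in HeLa. Compound incubation 2 days, 37C; fluorescent objects 5-250 µm summed per well.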

[14] = Primary qHTS for small molecule stabilizers of the endoplasmic reticulum resident proteome: Secreted ER Calcium Modulated Protein (SERCaMP) assay (AID 1508630; active = well fitted curve in the direction sought with a large enough effect; an effect the other way counts as inactive or inconclusive; also: % is scaled to controls: 0 for no effect and ±100 for the full control effect); conditions: SH-SY5Y GLuc-SERCaMP (Gaussia luciferase released on ER calcium loss) secretion, thapsigargin, luminescence; series mostly up to 38.4 µM
How it was run: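 GLuc-SERCaMP-expressing SH-SY5Y cells, pretreated 16 h with compound, are challenged with thapsigargin to empty ER calcium stores; after 4 h, coelenterazine is added directly to the medium and luminescence is imaged.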

[15] = qHTS Assay for Lipid Storage Modulators (AID 1519; calls by dose curve); conditions: Drosophila S3 cells, BODIPY lipid droplet/cell ratio, laser cytometry, cells loaded with oleic acid; for activity change, negative = inhibition: at 57.5 µM (top of the series)
How it was run: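 Cells seeded at 5,000 per well were treated with compounds over a concentration series and loaded with oleic acid (400 uM, as added). Lipid droplet fluorescence (488 nm excitation, 500-530 nm channel) was read by laser-scanning cytometry and normalized to 20 uM Triacsin C.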

[16] = molecular target: Ubiquitin carboxyl-terminal hydrolase 1 (Homo sapiens) (UniProt O94782); experiment: Inhibitors of USP1/UAF1: Pilot qHTS (AID 504865; active = well fitted curve in the direction sought with a large enough effect; an effect the other way counts as inactive or inconclusive;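 also: rhodamine fluorescence freed from ubiquitin-rhodamine substrate followed over time; top concentration of the series differs between compounds; % is scaled to controls: 0 for no effect and ±100 for the full control effect; nearly all actives have a fitted effect of over 35% in size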); conditions: purified USP1/UAF1, Ub-rhodamine cleavage fluorescence; series mostly up to 54.9 µM
How it was run: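 1nM USP1/UAF1 + cpd, 15 min RT; start w/ Ub-Rho 150nM final; kinetic FL 480/540 nm, 6 reads q60 s. Buffer 50mM HEPES pH 7.8, 0.5mM EDTA, 1mM TCEP, 0.01% Tween-20, 0.1 mg/ml BSA.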

[17] = measured here: cell count channel max response
[18] = measured here: lipid channel max response

Lysosomal acid glucosylceramidase (Homo sapiens), sequence (P04062 whole entry, looked up): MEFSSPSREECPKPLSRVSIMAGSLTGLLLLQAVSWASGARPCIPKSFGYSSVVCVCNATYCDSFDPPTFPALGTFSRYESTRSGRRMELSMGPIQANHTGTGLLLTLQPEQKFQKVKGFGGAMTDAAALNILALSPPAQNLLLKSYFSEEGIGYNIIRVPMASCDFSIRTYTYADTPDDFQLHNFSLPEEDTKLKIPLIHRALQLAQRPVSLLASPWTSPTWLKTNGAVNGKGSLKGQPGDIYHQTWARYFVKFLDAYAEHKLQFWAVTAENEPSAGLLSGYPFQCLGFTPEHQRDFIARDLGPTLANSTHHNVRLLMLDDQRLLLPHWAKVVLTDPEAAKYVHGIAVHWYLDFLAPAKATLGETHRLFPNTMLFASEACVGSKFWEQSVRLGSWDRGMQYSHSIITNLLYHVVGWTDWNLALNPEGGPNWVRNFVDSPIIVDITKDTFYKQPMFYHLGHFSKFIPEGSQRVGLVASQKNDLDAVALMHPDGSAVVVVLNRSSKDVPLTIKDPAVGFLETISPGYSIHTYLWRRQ
Glucocorticoid receptor (Homo sapiens), sequence (P04150 whole entry, looked up, the tested form may be a part): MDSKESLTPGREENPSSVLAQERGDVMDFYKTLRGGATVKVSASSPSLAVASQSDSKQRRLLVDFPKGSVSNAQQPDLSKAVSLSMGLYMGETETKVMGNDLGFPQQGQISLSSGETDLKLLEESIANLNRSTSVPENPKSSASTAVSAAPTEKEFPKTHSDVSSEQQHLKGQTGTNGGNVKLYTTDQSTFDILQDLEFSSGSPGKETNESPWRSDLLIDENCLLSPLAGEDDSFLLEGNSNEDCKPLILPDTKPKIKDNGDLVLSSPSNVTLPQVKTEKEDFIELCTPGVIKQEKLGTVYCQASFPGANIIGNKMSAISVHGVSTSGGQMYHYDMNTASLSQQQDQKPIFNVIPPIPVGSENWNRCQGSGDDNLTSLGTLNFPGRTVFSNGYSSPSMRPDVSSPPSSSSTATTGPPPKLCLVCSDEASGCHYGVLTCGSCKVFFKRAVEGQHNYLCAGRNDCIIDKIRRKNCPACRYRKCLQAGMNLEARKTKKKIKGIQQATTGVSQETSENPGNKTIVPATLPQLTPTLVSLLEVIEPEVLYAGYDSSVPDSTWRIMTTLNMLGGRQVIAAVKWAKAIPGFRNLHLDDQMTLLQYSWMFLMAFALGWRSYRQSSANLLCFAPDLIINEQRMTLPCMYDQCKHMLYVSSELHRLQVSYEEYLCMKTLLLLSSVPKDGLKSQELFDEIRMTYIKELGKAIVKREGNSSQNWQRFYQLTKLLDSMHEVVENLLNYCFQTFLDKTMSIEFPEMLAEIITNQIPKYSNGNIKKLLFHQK
Cytochrome P450 1A2 (Homo sapiens), sequence (P05177 whole entry, looked up): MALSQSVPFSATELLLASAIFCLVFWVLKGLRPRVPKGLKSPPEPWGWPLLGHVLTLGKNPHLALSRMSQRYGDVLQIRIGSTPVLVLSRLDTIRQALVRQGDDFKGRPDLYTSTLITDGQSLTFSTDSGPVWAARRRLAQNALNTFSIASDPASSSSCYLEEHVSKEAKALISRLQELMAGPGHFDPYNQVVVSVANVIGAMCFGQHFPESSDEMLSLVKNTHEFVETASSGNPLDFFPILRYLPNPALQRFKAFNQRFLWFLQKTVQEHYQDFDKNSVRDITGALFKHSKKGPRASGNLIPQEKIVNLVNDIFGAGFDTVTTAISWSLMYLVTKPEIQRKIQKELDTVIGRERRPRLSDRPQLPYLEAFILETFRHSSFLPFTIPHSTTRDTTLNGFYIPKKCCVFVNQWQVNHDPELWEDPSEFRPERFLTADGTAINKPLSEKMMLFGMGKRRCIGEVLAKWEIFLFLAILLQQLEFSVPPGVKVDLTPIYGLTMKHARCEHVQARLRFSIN
3',5'-cyclic-AMP phosphodiesterase 4B (Homo sapiens), sequence (Q07343 whole entry, looked up): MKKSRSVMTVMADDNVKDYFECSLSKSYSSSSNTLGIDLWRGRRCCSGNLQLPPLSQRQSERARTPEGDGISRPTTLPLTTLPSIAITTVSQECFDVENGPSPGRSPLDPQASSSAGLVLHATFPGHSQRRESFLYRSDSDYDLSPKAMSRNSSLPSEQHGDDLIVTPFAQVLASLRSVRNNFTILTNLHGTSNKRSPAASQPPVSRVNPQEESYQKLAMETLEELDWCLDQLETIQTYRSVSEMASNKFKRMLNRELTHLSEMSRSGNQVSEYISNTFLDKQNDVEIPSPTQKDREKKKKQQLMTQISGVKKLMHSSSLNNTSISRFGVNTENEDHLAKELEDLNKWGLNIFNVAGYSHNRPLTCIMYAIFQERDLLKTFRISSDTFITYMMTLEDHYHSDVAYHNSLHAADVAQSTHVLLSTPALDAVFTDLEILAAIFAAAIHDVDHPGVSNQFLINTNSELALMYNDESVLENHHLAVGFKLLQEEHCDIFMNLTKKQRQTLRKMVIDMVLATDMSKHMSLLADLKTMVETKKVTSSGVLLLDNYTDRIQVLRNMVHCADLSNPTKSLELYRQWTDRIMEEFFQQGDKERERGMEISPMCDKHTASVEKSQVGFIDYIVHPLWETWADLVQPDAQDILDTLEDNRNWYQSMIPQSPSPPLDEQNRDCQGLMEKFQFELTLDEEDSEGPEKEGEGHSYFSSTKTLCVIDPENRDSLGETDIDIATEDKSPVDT
Cytochrome P450 3A4 (Homo sapiens), sequence (P08684 whole entry, looked up): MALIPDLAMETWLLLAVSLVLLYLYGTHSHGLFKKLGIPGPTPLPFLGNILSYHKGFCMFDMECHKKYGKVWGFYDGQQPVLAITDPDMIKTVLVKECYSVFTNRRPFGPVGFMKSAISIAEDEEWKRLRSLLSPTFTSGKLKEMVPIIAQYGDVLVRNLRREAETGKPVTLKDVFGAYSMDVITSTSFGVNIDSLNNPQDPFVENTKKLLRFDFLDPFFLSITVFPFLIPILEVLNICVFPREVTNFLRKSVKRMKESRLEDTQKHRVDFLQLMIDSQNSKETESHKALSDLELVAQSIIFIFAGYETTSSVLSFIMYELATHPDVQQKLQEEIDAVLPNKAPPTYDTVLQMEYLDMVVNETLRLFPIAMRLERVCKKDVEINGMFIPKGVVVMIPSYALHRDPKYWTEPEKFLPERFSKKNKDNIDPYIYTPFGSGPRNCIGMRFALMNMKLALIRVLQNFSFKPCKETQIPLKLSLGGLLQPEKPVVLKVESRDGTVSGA
Ubiquitin carboxyl-terminal hydrolase 1 (Homo sapiens), sequence (O94782 whole entry, looked up): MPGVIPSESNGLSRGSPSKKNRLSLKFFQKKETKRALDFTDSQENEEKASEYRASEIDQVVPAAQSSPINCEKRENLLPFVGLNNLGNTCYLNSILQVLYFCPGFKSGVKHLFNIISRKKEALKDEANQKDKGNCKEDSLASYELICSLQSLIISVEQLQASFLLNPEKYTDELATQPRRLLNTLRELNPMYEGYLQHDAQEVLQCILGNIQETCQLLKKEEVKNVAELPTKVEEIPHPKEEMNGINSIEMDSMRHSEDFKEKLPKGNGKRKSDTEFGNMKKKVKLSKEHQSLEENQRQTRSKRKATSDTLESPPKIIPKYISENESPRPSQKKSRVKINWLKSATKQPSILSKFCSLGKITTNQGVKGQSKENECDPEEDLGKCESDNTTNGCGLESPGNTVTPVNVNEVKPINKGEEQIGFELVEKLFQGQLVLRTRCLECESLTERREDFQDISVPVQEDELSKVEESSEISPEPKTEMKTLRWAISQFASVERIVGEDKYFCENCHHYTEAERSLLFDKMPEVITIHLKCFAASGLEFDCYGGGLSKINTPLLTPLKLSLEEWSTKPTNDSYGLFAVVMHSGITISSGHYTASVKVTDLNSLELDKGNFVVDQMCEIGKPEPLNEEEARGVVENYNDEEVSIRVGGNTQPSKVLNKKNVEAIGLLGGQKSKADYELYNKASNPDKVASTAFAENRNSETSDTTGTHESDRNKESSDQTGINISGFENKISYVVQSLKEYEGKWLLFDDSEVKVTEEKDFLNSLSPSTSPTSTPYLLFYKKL

COc1ccccc1-c1nccc(NCc2cnc(C)cn2)n1
active: Potency [3] 12.6 µM
inactive: Potency [1] > 11.4 µM | activity change, negative = inhibition [2] 6.33% | activity change, negative = inhibition [4] 2.9% | activity, negative = inhibition [5] 18.3% | Potency [6] > 46 µM | Potency [7] > 46 µM | outcome [8] | Potency [9] | Potency [10] | outcome [11] | activation [12] 3.22% | outcome [13] | Potency [14]

COC(=O)N1CCC[C@@]2(CCN(C(=O)Nc3cccc(F)c3)C2)C1
inactive: Potency [1] > 11.4 µM | activity change, negative = inhibition [2] -17.4% | activity, negative = inhibition [5] 1.62% | Potency [7] > 46 µM | outcome [8] | Potency [9] | Potency [10] | activity change, negative = inhibition [15] 5.97% | Potency [14]
28.7%: max response [15, 18]
20.5%: max response [15, 17]
active: Potency [3] 15.8 µM

O=C(c1ccncc1)N1CCC[C@@]2(CCN(c3ncccn3)C2)C1
inactive: Potency [1] > 11.4 µM | activity change, negative = inhibition [2] 2.24% | Potency [3] | activity, negative = inhibition [5] 1.34% | Potency [7] > 46 µM | outcome [8] | Potency [9] | Potency [10] | activity change, negative = inhibition [15] 3.78% | Potency [14]
21.2%: max response [15, 17]
24.4%: max response [15, 18]

CN(Cc1ccco1)c1ncncc1-c1ccoc1
inactive: Potency [1] > 11.4 µM | activity change, negative = inhibition [2] -12.2% | activity change, negative = inhibition [4] -18.1% | activity, negative = inhibition [5] -2% | Potency [7] > 46 µM | outcome [8] | Potency [9] | Potency [10] | Potency [16] | Potency [14]
active: Potency [3] 15.8 µM

NCCNC(=O)c1ccc(Cl)cc1
1.39% and 22.5%: max response [15, 18]
inactive: activity change, negative = inhibition [2] -4.17% [at 38 µM] | activity change, negative = inhibition [4] 9.25% [at 38 µM] | activity, negative = inhibition [5] -2.11% [at 38 µM] | Potency [6] > 46 µM | Potency [7] > 46 µM | outcome [8] | Potency [9] | activity change, negative = inhibition [15] -0.17% and -0.521%
active: Potency [3] 12.6 µM and 10 µM
0.461% and 25.8%: max response [15, 17]
